# About 79,000 compounds went through this panel and 15% of them were active in at least one assay; those are over-represented in the sample as a whole. Unmarked numbers belong to inactive results. Calls of active or inactive are those of the source. Cut-off read from the data, not from the text of the source: active = growth inhibition above about 70%; inactive = the rest.
# Tests used:
# [1] = NCI Yeast Anticancer Drug Screen. Data for the rad50 strain (AID 155);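 note: 0% = growth of vehicle-only cultures of the same strain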; settings: S. cerevisiae rad50 strain growth inhibition, active compounds read high
# Outline: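 Inhibition values express reduced yeast growth in compound-treated cultures relative to vehicle-treated controls.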
# [2] = NCI Yeast Anticancer Drug Screen. Data for the mec2-1 strain (AID 157); settings: S. cerevisiae mec2-1 strain, active compounds read high
# Outline: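 Strain: mec2-1 (DNA repair/cell cycle alteration). Compound exposure, then growth measured; inhibition expressed relative to vehicle.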
# [3] = NCI Yeast Anticancer Drug Screen. Data for the sgs1 mgt1 strain (AID 161);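 note: 0% = growth of cultures given vehicle only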; settings: S. cerevisiae sgs1 mgt1 strain, active compounds read high
# Outline: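 Genetically altered yeast, compound exposure, growth inhibition relative to vehicle.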
# [4] = NCI Yeast Anticancer Drug Screen. Data for the cln2 rad14 strain (AID 165);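 note: 0% = growth equal to vehicle treated cultures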; settings: S. cerevisiae cln2 rad14 strain, active compounds read high
# Outline: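 Compounds are applied to the cln2 rad14 yeast strain, and growth is then compared with that of vehicle-treated cultures to give inhibition.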
# [5] = NCI Yeast Anticancer Drug Screen. Data for the bub3 strain (AID 167); settings: S. cerevisiae bub3 mutant strain, active compounds read high
# Outline: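 Steps: expose the mutant yeast strain to compound; grow alongside vehicle-treated cultures; measure growth; express inhibition against the vehicle cultures.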
# [6] = NCI Yeast Anticancer Drug Screen. Data for the mlh1 rad18 strain (AID 175); settings: S. cerevisiae mlh1 rad18 strain growth inhibition, active compounds read high
# Outline: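 Read-out is yeast growth inhibition, calculated against vehicle-only controls. The compound was applied to a strain engineered with DNA damage repair alterations.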
# [7] = at 5.0 µM (retest, dose inferred, filed as 0.5)
# [8] = at 50.0 µM (retest, dose inferred, filed as 5.0)
Compound,"growth inhibition [1, 7]","growth inhibition [1, 8]",growth inhibition ([1]; at 50.0 µM),"growth inhibition [2, 7]","growth inhibition [2, 8]",growth inhibition ([2]; at 50.0 µM),"growth inhibition [3, 7]","growth inhibition [3, 8]",growth inhibition ([3]; at 50.0 µM),"growth inhibition [4, 7] [%]","growth inhibition [4, 8]",growth inhibition ([4]; at 50.0 µM),"growth inhibition [5, 7]","growth inhibition [5, 8]",growth inhibition ([5]; at 50.0 µM),"growth inhibition [6, 7]","growth inhibition [6, 8]",growth inhibition ([6]; at 50.0 µM)
CCN(CC)C(C)(C)C(=O)/C=C/c1ccc(Cl)cc1,-5%,69%,2.2%,-15%,28%,4.8%,24%,87% (active),24.9%,-9,26%,-5%,1%,82% (active),54.5%,46%,94% (active),19.7%
Cc1ccc(S(=O)(=O)N/N=C/Cc2ccccc2)cc1,2%,96% (active),87.5% (active),-13%,98% (active),7%,3%,98% (active),79.8% (active),-3,95% (active),11.6%,-5%,97% (active),12.1%,28%,98% (active),85.3% (active)
COc1cc(C=Nc2ccc(Cl)cc2)ccc1OC(=O)c1ccccc1,6%,-8%,18%,-6%,-5%,-37%,-2%,-1%,-3.8%,26,21%,7.55%,27%,30%,-6.5%,3%,-18%,11.1%
CCCCCCC(Sc1n[nH]c(=O)[nH]c1=O)C(=O)OCC (stereo unspecified),3%,76% (active),61.5%,-1%,80% (active),52.9%,1%,88% (active),77.6% (active),3,83% (active),52%,2%,77% (active),43.5%,-2%,89% (active),61.1%
COc1ccc(OC)c2c1C=C[C@H](C1(C)SCCS1)C2C(C)=O (stereo partly specified),6%,82% (active),74% (active),-4%,88% (active),82% (active),6%,77% (active),80.7% (active),7,83% (active),72.3% (active),-2%,90% (active),76.5% (active),-13%,92% (active),77% (active)
CC(=O)Nc1[c-]cccc1.CC(=O)Nc1[c-]cccc1.CC(=O)O.CC(=O)O.[Pd].[Pd],2%,31%,79.8% (active),-1%,51%,87.2% (active),17%,89% (active),92.5% (active),-7,25%,45.1%,-4%,31%,58.7%,-1%,55%,95.8% (active)
O=c1[nH]c2ccccc2c2cccc(F)c12,12%,89% (active),94.2% (active),10%,76% (active),71.3% (active),13%,88% (active),94.8% (active),4,68%,69.5%,-8%,78% (active),91.8% (active),7%,81% (active),86.7% (active)
COc1ccc(NC(=O)/C(=C/c2ccccc2)C(C)=O)cc1,59%,98% (active),98.1% (active),57%,99% (active),98.2% (active),53%,98% (active),98.5% (active),19,95% (active),97.5% (active),65%,98% (active),98.1% (active),68%,99% (active),98.1% (active)
c1ccc(N=Nc2n[nH]c3ccccc23)cc1,-144%,94% (active),98.6% (active),-51%,74% (active),98.8% (active),-66%,85% (active),92.6% (active),-59,29%,98% (active),-65%,91% (active),97.1% (active),-119%,94% (active),97% (active)
Cn1c(=O)c2c(O)c(-c3ccccc3)c(=O)n3c4ccccc4n(c1=O)c23,19%,48%,51.3%,21%,51%,27.6%,28%,68%,64.5%,7,34%,19.7%,10%,30%,25.9%,18%,59%,50.1%
CCCC(O)[C@@]1(CC)CC(C)C(O)(C2(C)C[C@H](C)[C@@H](C(CC)C(=O)C(C)[C@@H](O)[C@H](C)C3OC(O)(C(CC)C(=O)O)[C@@H](C)C(O)C3CC)O2)O1 (stereo partly specified),-9%,-13%,14.7%,-27%,-13%,23.1%,-9%,-6%,23.3%,0,28%,29.3%,-10%,-14%,25.9%,-10%,-8%,85.9% (active)
CCN(CC)CCC(=O)/C=C/c1ccc(Cl)c(Cl)c1,10%,97% (active),90% (active),0%,99% (active),93.1% (active),16%,56%,92% (active),14,97% (active),90.4% (active),10%,98% (active),91.4% (active),37%,98% (active),89.3% (active)
COc1cc(OC)c(C(c2cc3c(cc2O)OCO3)N2CCOCC2)c(OC)c1 (stereo unspecified),2%,99% (active),57.9%,2%,98% (active),61.1%,-1%,98% (active),50.3%,0,99% (active),23.7%,5%,99% (active),18.8%,-2%,99% (active),63.2%
COC(=O)c1n[nH]c(C(C)C)c1N=NN(C)C,29%,95% (active),98.9% (active),-35%,97% (active),99.1% (active),-27%,96% (active),99% (active),-11,98% (active),99% (active),,,,-77%,96% (active),99.2% (active)
CC1(c2ccc(S(=O)(=O)c3ccccc3)cc2)OC(=O)C=CC1=O (stereo unspecified),82% (active),100% (active),99.2% (active),92% (active),99% (active),99.5% (active),94% (active),99% (active),99.5% (active),44,98% (active),99.2% (active),94% (active),99% (active),99.5% (active),97% (active),99% (active),99.5% (active)
COC(=O)C1(Cc2ccc(C)cc2)Cc2c(C)cccc2C1=O (stereo unspecified),-2%,47%,70.3% (active),-2%,35%,39.9%,13%,45%,75.8% (active),6,32%,55.9%,17%,71% (active),75.2% (active),-1%,54%,54.4%
Cc1c2ccnc(-c3ccc(F)cc3)c2cc2c1[nH]c1ccccc12,-3%,1%,-0.35%,-14%,15%,-14.4%,-26%,48%,65.8%,7,17%,-35.9%,-2%,1%,-17.1%,-3%,11%,-5.15%
c1ccc2c(c1)cc(C1NCCc3[nH]cnc31)c1ccccc12 (stereo unspecified),13%,80% (active),47%,-4%,83% (active),1.5%,16%,82% (active),-15.3%,26,71% (active),30.4%,13%,96% (active),11.1%,-21%,97% (active),61.9%
S=C(N/N=C1/CCCC/C1=N/NC(=S)N1CCOCC1)N1CCOCC1,38%,96% (active),90.1% (active),33%,99% (active),93.7% (active),40%,99% (active),91.4% (active),32,98% (active),91.2% (active),,,,41%,97% (active),91.2% (active)

# — PubChem BioAssay (NCI)
